{"source": "the supplement of paper PMC10338343", "note": "± gives the standard deviation.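 Further: 1 nM active piRISC with 0.1 nM target library at 33 °C single turnover.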", "data": [{"tested_on": "MILI (PIWIL2) piRISC loaded with L1MC piRNA (26 nt)", "test": "pre-steady-state target cleavage rate (min^-1); guide: L1MC piRNA 5'p-UAACUAAAUACUAUGCAAGCUGUAGG; MIWI and MILI are mouse PIWI proteins and EfPiwi is from a freshwater sponge; tags in brackets are library labels; higher = faster piRNA-guided slicing of the target", "details": "auxiliary factor: 500 nM mouse GTSF1", "summary_of_the_method": "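Cleave-'n-Seq measured uncleaved targets by sequencing after a transcribed, DNA-blocked target RNA library […] was mixed with 1 nM active affinity-purified piRISC holding one synthetic guide, with or without 500 nM GTSF1 partner protein, at 33 °C in HEPES–potassium acetate buffer for 0–8 or 0–960 min. Counts were normalised to depth and to weakly complementary targets, three trials were pooled, and k3 was capped at 0.0001 min^-1. A burst-and-steady-state fit gave the pre-steady-state cleavage rate.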", "values": [{"sequence": "UCCUGGAAGUCCUUGCAUAGUAUUUACAAA", "pre-steady-state target cleavage rate": "0.0598 ± 0.018"}, {"sequence": "UCCUGGAUGUCGUUGCAUAGCAUUUAGUUA", "pre-steady-state target cleavage rate": "0.0206 ± 0.007"}, {"sequence": "UCCUGGAUGUCGUUGCAUAGUAUUAAGUAA", "pre-steady-state target cleavage rate": "0.0273 ± 0.012"}, {"sequence": "UCCUCCUACAGCUACCAUAGUAUUUAGAAA", "pre-steady-state target cleavage rate": "0.0576 ± 0.019"}, {"sequence": "UCCUGCUACAGCUUGCUAUGUAUUUAGAAA", "pre-steady-state target cleavage rate": "0.0133 ± 0.0063"}, {"sequence": "UCCUGGAUGUCGAACGUAUGUAUUUAUUUA", "pre-steady-state target cleavage rate": "< 0.0001"}, {"sequence": "UCCUGGAUCAGCUUGCUAUGUAUUUAGAAA", "pre-steady-state target cleavage rate": "0.00524 ± 0.0033"}, {"sequence": "UCCUGGAUGUCCUUCCAUAGUAUUUAGUAA", "pre-steady-state target cleavage rate": "0.0112 ± 0.0045"}, {"sequence": "UCCUGGAACAGCUUGCAUAGAUAUUAGUUA", "pre-steady-state target cleavage rate": "0.0112 ± 0.0053"}, {"sequence": "UCCUGGAUGUCCUUGCAUAGUAUUUAAUUA", "pre-steady-state target cleavage rate": "0.0833 ± 0.017"}, {"sequence": "UCCUCCUACAGCUUCCAUACUAUUUAGUUA", "pre-steady-state target cleavage rate": "0.0171 ± 0.0071"}, {"sequence": "UCCUGGUACAGCUUGCAAAGUAUUUACAAA", "pre-steady-state target cleavage rate": "0.0115 ± 0.0055"}, {"sequence": "UCCUGGAACAGCUUGCAAUGUAUUUAGAAA", "pre-steady-state target cleavage rate": "0.0719 ± 0.018"}, {"sequence": "UCCUGGAUGUGCUAGCAUAGUAUUUAGAAA", "pre-steady-state target cleavage rate": "0.0422 ± 0.012"}, {"sequence": "UCCUGGAUCAGCUUGGUUAGUAUUUACAAA", "pre-steady-state target cleavage rate": "0.00756 ± 0.0052"}, {"sequence": "UCCUGGAACAGCUUGCAUAGUAUAAACAAA", "pre-steady-state target cleavage rate": "0.0505 ± 0.015"}, {"sequence": "UCCUGGAUGAGCUUCGAUAGUAUUUAGUAA", "pre-steady-state target cleavage rate": "0.0558 ± 0.012"}, {"sequence": "UCCUGCUACAGCUUGCAUAGUAUUAACUUA", "pre-steady-state target cleavage rate": "0.0306 ± 0.0076"}, {"sequence": "UCCUGGAUGUCGAUGCAUAGUAUUUAUUUA", "pre-steady-state target cleavage rate": "0.0578 ± 0.015"}, {"sequence": "UCCUGGAUGUGCUUGCAUAGUAUUUACAUA", "pre-steady-state target cleavage rate": "0.0112 ± 0.0044"}, {"sequence": "UCCUGGAUCAGCUUGCUAAGUAUUUAGUAA", "pre-steady-state target cleavage rate": "0.0344 ± 0.01"}, {"sequence": "UCCUGGAUCAGCUUGCAUUGUAUUUACAAA", "pre-steady-state target cleavage rate": "0.0117 ± 0.005"}, {"sequence": "UCCUCCUACAGCUUGCAUUCUAUUUAGUAA", "pre-steady-state target cleavage rate": "0.0535 ± 0.017"}, {"sequence": "UCCUGGAACAGCUACGAUAGUAUUUAGUAA", "pre-steady-state target cleavage rate": "0.142 ± 0.02"}, {"sequence": "UCCUGGAACAGCUUGCAUAGAAUUUACUUA", "pre-steady-state target cleavage rate": "0.0289 ± 0.011"}, {"sequence": "UCCUGGAACUGCUUGCAUAGAAUUUAGUUA", "pre-steady-state target cleavage rate": "0.0556 ± 0.013"}, {"sequence": "UCCUGGAUCAGCUUGCAUAGAAUUUAGUAA", "pre-steady-state target cleavage rate": "0.0373 ± 0.011"}, {"sequence": "UCCUGGUACAGCUUGCAUAGUAUUUUCAAA", "pre-steady-state target cleavage rate": "0.109 ± 0.027"}, {"sequence": "UCCUGGAUGAGCUUGCAUAGUUUUAAGUUA", "pre-steady-state target cleavage rate": "0.0195 ± 0.0084"}, {"sequence": "UCCUGGAUCAGCUACGAUAGUAUUUAGUUA", "pre-steady-state target cleavage rate": "0.0475 ± 0.0093"}, {"sequence": "UCCUGGAACAGCUUGCUUAGUAUUUUCAAA", "pre-steady-state target cleavage rate": "0.0287 ± 0.011"}, {"sequence": "UCCUGGAUGUCGAACCAUAGUAUUCAGUUA", "pre-steady-state target cleavage rate": "< 0.0001"}, {"sequence": "UCCUGGUACAGCUUGCAUACUAUUUACUUA", "pre-steady-state target cleavage rate": "0.05 ± 0.014"}, {"sequence": "UCCUGGAUCAGCUUCGAUAGUAUUUAGAAA", "pre-steady-state target cleavage rate": "0.0608 ± 0.017"}]}]}
